proKLK7 act: activates the human kallikrein-7 zymogen | purified proKLK7, EDANS-DABCYL substrate fluorescence; 100% is mature enzyme control, 0% vehicle | actives 0.9% (n = 370,000) | activation, % at 7 µM;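 active = activation above the mean of all tested compounds plus 3 SD, computed per campaign excluding outliers beyond control limits, cut at about 13% in these data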
Target sequence (P49862 whole entry, looked up): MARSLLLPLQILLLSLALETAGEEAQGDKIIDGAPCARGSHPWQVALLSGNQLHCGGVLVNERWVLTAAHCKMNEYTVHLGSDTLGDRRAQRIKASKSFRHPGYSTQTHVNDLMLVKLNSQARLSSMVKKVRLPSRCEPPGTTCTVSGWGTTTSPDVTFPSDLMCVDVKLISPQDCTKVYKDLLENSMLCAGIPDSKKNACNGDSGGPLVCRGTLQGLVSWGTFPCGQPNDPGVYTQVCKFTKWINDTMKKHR
ADAM17 inh: inhibitors of human ADAM17; P78536; recombinant ADAM17, EDANS/DABCYL FRET peptide cleavage; inhibition, % at 6.95 µM; actives 0.83% (n = 370,000); AID 720648;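 active = inhibition above the mean of compounds lying between control limits plus 3 SD, set per campaign, cut at about 8.5% in these data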;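 note: 0% = DMSO-only wells as the low control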
ADAM10 inh: inhibitors of human ADAM10 | O14672 | AID 720582 | recombinant ADAM10, EDANS/DABCYL FRET peptide cleavage, 3 h | actives 0.62% (n = 370,000) | inhibition, % at 7 µM;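 active = inhibition above a per-campaign cutoff equal to the mean of compounds falling between control-based bounds plus 3 SD, cut at about 20% in these data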;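 note: 0% = DMSO wells while the 100% control is not disclosed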
Ecoli rRNA inh: inhibits bacterial ribosomal RNA function over humanized ribosomes; GFP signal change (wild-type ribosome), % (test concentration not listed); E. coli WT GFP vs humanized-ribosome RFP mutants, fluorescence, 24 h; active compounds read low; DMSO median 0, no signal -100; actives 1.6% (n = 350,000); AID 720706;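 active = significant combined selectivity score with lowered wild-type GFP, culture density cut under 30%, mutant RFP and density less affected; inactive = any of these conditions unmet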
FGF22 binding: binders of recombinant human FGF22 by thermal shift | Q9HCT0 | actives 1.5% (n = 340,000) | AID 651658 | activity (Tm shift, normalised), % at 9.99 µM | SYPRO orange fluorescence; percent of sucrose octasulfate shift, DMSO zero;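 active = mean Tm shift, scaled 0 neutral to 100 positive control, at about 1.3% or above, every replicate too, limit read from the data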
Target sequence (Q9HCT0 whole entry, looked up): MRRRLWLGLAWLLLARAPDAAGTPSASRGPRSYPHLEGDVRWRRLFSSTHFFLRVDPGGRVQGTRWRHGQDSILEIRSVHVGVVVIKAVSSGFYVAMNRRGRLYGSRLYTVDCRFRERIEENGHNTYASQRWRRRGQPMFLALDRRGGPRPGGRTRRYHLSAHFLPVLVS
An asterisk follows results filed as active; i = inactive; x = no result shown. Only some compounds are listed: those with a hit (about 3.8% of all), similar ones and a draw of the others.

SMILES | proKLK7 act | ADAM17 inh | ADAM10 inh | Ecoli rRNA inh | FGF22 binding
Cc1c(O)c(CN2CCCCC2)cc2c1oc(=O)c1ccccc12 | -0.2 | -6.2 | -8.3 | x | x
CCc1cc2c3c(c(=O)oc2cc1OC(C)C(=O)O)CCCC3 (centres undefined) | 4.7 | -368.6 | i | -11.7 | 0.1
O=C(Nc1nc2ccccc2s1)c1ccccc1[N+](=O)[O-] | -0.2 | 1.6 | 1.4 | -7.5 | 0.1
C[C@@H]1CN([C@H](C)CO)C(=O)c2cc(NC(=O)Nc3ccccc3)ccc2O[C@@H]1CN(C)Cc1ccc(-c2ccccc2)cc1 | x | x | x | -2.9 | 0.1
Cc1ccc(CNC(=O)c2ccc(Cn3nc(C)cc3C)o2)cc1 | 0.5 | -2.8 | -5.0 | 1.2 | 0.0
C=CCOc1cccc(CNCCCN2CCOCC2)c1 | 0.1 | 0.3 | -1.6 | 13.2 | 43.5*
CCOc1ccc(S(=O)(=O)Nc2ccc(C(=O)N/N=C(\C)c3ccc(-n4ccnc4)cc3)cc2)cc1 | 0.0 | 9.0* | 11.4 | x | x
CCCCCCCCCCCCCCCC[n+]1ccc(C(N)=O)cc1 | -0.2 | 1.2 | 11.0 | x | x
Cc1c(OC(C)C(=O)O)ccc2c(-c3ccccc3)cc(=O)oc12 (centres undefined) | 1.4 | -26.2 | -63.6 | 1.0 | 0.1
Cc1cccc(S(=O)(=O)N2C[C@@H](O)COC[C@@H]3O[C@H](CC(=O)N4CCN(C)CC4)CC[C@H]32)c1 | x | x | x | 1.7 | -0.1
Cc1cc(NC(=O)C(C)SCC(=O)O)no1 (centres undefined) | -0.2 | -4.9 | -0.8 | 19.3 | -0.1
C[C@@H]1CN([C@@H](C)CO)C(=O)c2cc(NC(=O)Nc3ccc(C(F)(F)F)cc3)ccc2O[C@@H](C)CCCCO[C@H]1CN(C)Cc1ccncc1 | x | x | x | -4.6 | -1.4
CCc1ccc(-c2cc(C(=O)N/N=C/c3ccccn3)[nH]n2)cc1 | -0.1 | 1.5 | -3.2 | -25.4* | 0.1
CO[C@@H]1CN(C)C(=O)c2ccc(NS(=O)(=O)c3ccccc3F)cc2OC[C@H](C)NC[C@@H]1C | x | x | x | 5.1 | 0.0
Cc1ccc(S(=O)(=O)N(C)C[C@@H]2Oc3ccc(NS(C)(=O)=O)cc3CC(=O)N([C@@H](C)CO)C[C@@H]2C)cc1 | x | x | x | 3.0 | -0.1
Cn1c(N)c(N2CCCCC2)c(=O)n(CC(=O)Nc2cccc(C#N)c2)c1=O | -0.8 | 1.4 | 2.3 | -9.7 | 43.0*
CCCNC(=O)C[C@@H]1C[C@H]2c3cc(NC(=O)Nc4ccc(F)cc4)ccc3O[C@H]2[C@H](CO)O1 | x | x | x | 1.6 | -0.4
Cc1ccc(CNS(=O)(=O)c2ccccc2[N+](=O)[O-])cc1 | 0.5 | -0.9 | -3.8 | -7.0 | 43.5*
C[C@@H]1CN([C@@H](C)CO)S(=O)(=O)c2ccc(C3=CCCC3)cc2O[C@H]1CN(C)C(=O)Nc1ccc2c(c1)OCO2 | x | x | x | 2.2 | -0.3
Cc1ccc(Oc2ccc(S(=O)(=O)N3CCOCC3)cc2C(N)=O)cc1C | 0.2 | -4.6 | 2.1 | -22.9* | 0.0
COc1ccc2ccc(=O)oc2c1 | -0.7 | -129.5 | i | x | 0.0
O=C(Cc1ccccc1)N1CCN=C1SCc1cccc([N+](=O)[O-])c1 | 0.2 | -3.5 | 0.9 | 9.4 | 43.0*
C[C@@H]1CN([C@H](C)CO)C(=O)c2cc(C#CCN(C)C)cnc2O[C@H]1CN(C)Cc1cccc(C(=O)O)c1 | x | x | x | 8.1 | 0.1
Cc1ccccc1C(=O)N1CCC(C(=O)OCC(=O)Nc2cccc([N+](=O)[O-])c2C)CC1 | 0.1 | 2.8 | -2.3 | 6.6 | 0.1
CCCC(NC(=O)CCc1c(C)c2cc3c(-c4ccccc4)coc3cc2oc1=O)C(=O)O (centres undefined) | 0.2 | -42.5 | -90.7 | -33.6* | -1.0
SMILES | proKLK7 act | ADAM17 inh | ADAM10 inh | Ecoli rRNA inh | FGF22 binding
CCc1cccc(NC(=O)Cn2c3[n+](c4ccc(C(F)(F)F)cc42)CCCCC3)c1 | -0.1 | -1.2 | -0.9 | -44.7* | 0.1
Cn1ccc2c(-c3ccc(CO)cc3)cc3c(c21)C1CCC3C1 (centres undefined) | -8.0 | -79.0 | -267.9 | -30.4* | -0.4
COc1cccc(OCc2nnc(-c3cccs3)o2)c1 | -0.6 | -0.1 | 0.7 | 2.3 | 43.3*
O=C(COc1ccccc1)Nc1ccc(NC(=O)c2ccco2)cc1 | 0.1 | -2.0 | -2.1 | 0.0 | 44.3*
CCOc1ccc2nc(SCC(=O)Nc3cccc(S(=O)(=O)NC4=NCCCCC4)c3)[nH]c2c1 | 0.2 | 2.4 | 8.3 | -27.2* | 42.7
C=C[C@@H]1c2cc(C)ccc2N(S(=O)(=O)c2ccc(C)cc2)[C@H](c2ccc(OC(C)=O)cc2)C1(C#N)C#N | 0.6 | -1.1 | 0.7 | 19.4 | -0.1
CC1(C)CC(N2CCCC2)=CC(=[N+]2CCCCCC2)C1 | -0.2 | -2.1 | -1.9 | -20.6* | 0.1
COc1ccc2c3c(n(C)c2c1)[C@H](CO)N(C(=O)Nc1ccccc1F)CC31CN(C(C)=O)C1 | x | x | x | x | 0.0
